Laboratory results: PubChem BioAssay AID1028 (SRMLSC, 2008)
Measured potencies and affinities stand elsewhere. Activity calls are given as the source filed them.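 Rule for the calls: active = enzyme inhibitor confirmed by dose series, half-maximal inhibitory concentration at most 40 µM; inactive = the rest.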

Biological target: diphosphomevalonate decarboxylase (Streptococcus pneumoniae D39) (UniProt Q9FD53)
Assay: diphosphomevalonate decarboxylase inhibitor confirmation – biochemical, cuvette format, coupled NADH fluorescence (AID 1028)
Details: purified DPM-DC, rate, at 50 µM, active compounds read high

inhibition, inactive:
Cc1ccc(C)c(-c2nc3cc([N+](=O)[O-])ccc3o2)c1 1.75%, Cc1ccccc1-c1nc2cc(N)ccc2o1 6.79%, COc1ccc2nc(-c3ccccc3C)oc2c1 4.59%, COc1ccc2nc(-c3ccc(F)cc3)oc2c1 4.34%
